PKM2 activator: PKM2 (human) enzyme activation. P14618. purified PKM2, Kinase-Glo ATP luminescence, activation; response scale: 0% is enzyme alone, no compound. Potency, µM (highest dose often 57.5 µM), for the others: at the top dose activation, actives largely listed as activators. hit rate 0.34% among 260,000. AID 1631; also: potency is read from the fitted curve at half-maximal effect; nearly all actives have a fitted effect of over 55% in size
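Kinase-Glo luminescence reports ATP generated from ADP (0.1 mM) and PEP (0.5 mM) by purified hPK-M2 after 1 h at room temperature, pH 7.2 imidazole buffer; intermediate enzyme activity allows detecting inhibitors and activators.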
RORg inh: ROR gamma (mouse) transcription inhibition | P51450 | Drosophila S2 Gal4-RORgamma UAS-luciferase reporter, 20 h | Potency, µM (highest dose often 53.6 µM), for the others: at the highest dose activity change, negative = inhibition, usual class: inhibitors | hit rate 5.4% among 310,000 | AID 2551; also: potency is read from the fitted curve at half-maximal effect; nearly all actives have a fitted effect of over 60% in size
Target sequence (P51450 whole entry, looked up, the tested form may be a part): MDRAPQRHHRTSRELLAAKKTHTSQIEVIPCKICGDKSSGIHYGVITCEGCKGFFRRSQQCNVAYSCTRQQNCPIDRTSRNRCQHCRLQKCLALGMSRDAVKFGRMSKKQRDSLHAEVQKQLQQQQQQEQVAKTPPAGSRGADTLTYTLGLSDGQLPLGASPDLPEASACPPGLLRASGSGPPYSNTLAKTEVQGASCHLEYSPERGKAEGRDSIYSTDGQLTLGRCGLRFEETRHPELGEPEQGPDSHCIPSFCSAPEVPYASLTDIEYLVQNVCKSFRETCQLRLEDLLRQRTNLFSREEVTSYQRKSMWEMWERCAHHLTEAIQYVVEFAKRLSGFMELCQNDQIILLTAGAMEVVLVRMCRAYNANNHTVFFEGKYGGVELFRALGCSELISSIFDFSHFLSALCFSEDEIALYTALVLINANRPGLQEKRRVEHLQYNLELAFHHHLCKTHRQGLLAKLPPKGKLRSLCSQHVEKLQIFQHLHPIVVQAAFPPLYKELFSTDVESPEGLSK
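In this cell-based reporter format, copper sulfate (700 uM final) drives Gal4–ROR gamma fusion expression from a metallothionein promoter in Drosophila Schneider cells; compounds preincubated 1 hr, reporter read after 20 hr at ambient temperature.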
Gal4-VP16 FLuc: inhibits Gal4-VP16 luciferase reporter, ROR gamma counter-screen | Drosophila S2 Gal4-VP16 UAS-luciferase, luminescence, 20 h | Potency, µM (top dose mostly 53.6 µM), inactives show top-dose activity, negative = inhibition, hits mostly inhibitors | hit rate 3.5% among 310,000;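 also: Gal4-VP16 expression switched on by copper sulfate through the metallothionein promoter; potency is read from the fitted curve at half-maximal effect; nearly all actives have a fitted effect of over 50% in size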
Six1-Eya2 inh: inhibitors of human Six1/Eya2 interaction; Q15475+O00167; AlphaScreen GST-Six1/His-Eya2 binding, biochemical; stronger effect = lower value; activity change, % (no concentration beside the values); hit rate 0.56% among 360,000; AID 651725; in the data active = activity change below about -65%; inconclusive = mostly about -30% to -63%
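Six1/Eya2 binding was read as AlphaScreen signal after compounds were pinned into GST-Six1 plus His-tagged Eya2 (5X stock 250/500 nM) in pH 8.0 Tris/NaCl/TCEP buffer, beads added, then incubated 1 h, 37 C, dark.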
CtBP-E1A blk: CtBP/E1A binding inhibition; AlphaScreen GST-E1A/His-CtBP binding, 1536-well; stronger effect = lower value; activity change, % (no concentration beside the values); AID 651724; hit rate 0.49% among 340,000; in the data active = activity change below about -65%; inconclusive = mostly about -30% to -63%
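AlphaScreen with 125 nM GST-E1A and 125 nM His-CtBP (5X stocks) in Tris pH 8.0, 300 mM NaCl, BSA, Tween 20, TCEP. Compounds preincubated 2 h at 37 deg C, then glutathione donor/nickel acceptor beads added for 1 h at 37 deg C in dark.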
* hit, by the source's call; ! = a repeat was not active; [ ] = remark or other dose. Rows were chosen to be rich in hits. Some 5.6% of all compounds tested hit in one or more screens of this group. Unless noted, calls follow the shape of the dose curve; as a rule, active = well fitted curve in the direction sought with a large enough effect; inconclusive = small, poorly fitted or top-dose-only effect, or another doubt; inactive = no such curve, though single readings can be large; an effect the other way counts as inactive or inconclusive. % is scaled to controls: 0 for no effect and ±100 for the full control effect.

CC(=O)N1c2ccc(S(=O)(=O)NCC3CCC(C(=O)Nc4cc(C)ccn4)CC3)cc2CC1C (stereo not drawn) was read as RORg inh inconclusive, Gal4-VP16 FLuc 7.08µM*, Six1-Eya2 inh -1.4 and CtBP-E1A blk -2.9.
For CN(Cc1ccccc1)S(=O)(=O)c1nnc(NC(=O)c2ccc(F)cc2)s1 the results were RORg inh -10.0%, Gal4-VP16 FLuc -20.2%, Six1-Eya2 inh 3.3 and CtBP-E1A blk -7.6.
`Cc1c(C(=O)N/N=C/C(C)C)[nH]c2c([N+](=O)[O-])cccc12` gave PKM2 activator 10.2%, RORg inh 2.24µM*, Gal4-VP16 FLuc -22.5%, Six1-Eya2 inh -7.0 and CtBP-E1A blk -4.7.
`Cc1ccc2cc(F)c(F)c(F)c2n1` gave Six1-Eya2 inh 3.7 and CtBP-E1A blk 9.3.
For COc1cc(C)c(NC(=S)Nc2cccc(Cl)c2C)cc1OC the results were PKM2 activator 8.0%, RORg inh 12.6µM*, Gal4-VP16 FLuc inconclusive, Six1-Eya2 inh 1.8 and CtBP-E1A blk -7.0.
`Cc1ccc(NC(=O)CSc2ncn(-c3ccccc3)n2)cc1C` gave PKM2 activator 8.8%, RORg inh inconclusive, Gal4-VP16 FLuc -4.9%, Six1-Eya2 inh -0.8 and CtBP-E1A blk -2.3.
Screening O=C(COc1ccccc1)NC(=S)N1CCc2ccccc21 returned PKM2 activator -4.9%, RORg inh 1.26µM*, Gal4-VP16 FLuc 2.51µM*, Six1-Eya2 inh -10.3 and CtBP-E1A blk -2.1.
Screening O=C(COc1ccccc1/C=C1\SC(=S)NC1=O)Nc1ccc(F)cc1 returned Six1-Eya2 inh -29.8 and CtBP-E1A blk -85.4*.
Cc1cccc(S(=O)(=O)c2c(N)n(Cc3ccco3)c3nc4ccccc4nc23)c1 was read as PKM2 activator 22.4µM*, RORg inh -16.0%, Gal4-VP16 FLuc -7.2%, Six1-Eya2 inh 1.8 and CtBP-E1A blk -5.1.
Screening CCOc1ccc(N(CC(=O)NCCSCc2ccco2)S(=O)(=O)c2ccc(C)cc2)cc1 returned PKM2 activator 0.7%, RORg inh -8.8%, Gal4-VP16 FLuc 0.9%, Six1-Eya2 inh -2.8 and CtBP-E1A blk -7.4.
`O=C(CCOc1ccccc1)N1CCN(S(=O)(=O)c2cccs2)CC1` gave PKM2 activator 12.6µM*, RORg inh inconclusive, Gal4-VP16 FLuc -2.9%, Six1-Eya2 inh 20.6 and CtBP-E1A blk -5.4.
`COc1ccc(NC(=O)Nc2ccc(C(C)C)cc2)cc1` gave PKM2 activator 10.6%, RORg inh 11.5%, Gal4-VP16 FLuc 21.7%, Six1-Eya2 inh -6.5 and CtBP-E1A blk 0.0.
For NC(=S)NNC(=O)c1ccccc1 the results were PKM2 activator -3.7%, RORg inh 2.82µM*, Gal4-VP16 FLuc 22.4µM*, Six1-Eya2 inh 1.4 and CtBP-E1A blk 5.2.
`CSc1nnc(C)c(/C=C/Nc2ccc(Cl)cc2)n1` gave PKM2 activator 1.0%, RORg inh 7.6%, Gal4-VP16 FLuc -6.9%, Six1-Eya2 inh -70.5* and CtBP-E1A blk inconclusive.
Screening Cc1ccc(NC(=S)NNC(=O)C2CC2c2ccc(C)cc2)cc1 (stereo not drawn) returned PKM2 activator 3.1%, RORg inh 11.2µM*, Gal4-VP16 FLuc inconclusive, Six1-Eya2 inh -3.3 and CtBP-E1A blk -5.7.
Screening CC1(C(=O)O)CCN1C(=O)COc1ccc(Cl)cc1 (stereo not drawn) returned Six1-Eya2 inh 3.9 and CtBP-E1A blk 4.2.
For COc1ccccc1C(=O)N/N=C(\C)c1ccc(NC(=O)Cc2ccccc2)cc1 the results were PKM2 activator 0.9%, RORg inh 18.4%, Gal4-VP16 FLuc 7.94µM*, Six1-Eya2 inh -1.5 and CtBP-E1A blk -2.1.
For Cc1noc(C)c1-c1ccc2ncnc(NCc3cccc(C(F)(F)F)c3)c2c1 the results were RORg inh -15.9% and Gal4-VP16 FLuc 12.6µM*.
Screening Cc1ccccc1NC(=S)NC(C)C(c1ccccc1)N1CCN(C)CC1 (stereo not drawn) returned PKM2 activator 1.9%, RORg inh -0.2%, Gal4-VP16 FLuc 1.8%, Six1-Eya2 inh 4.8 and CtBP-E1A blk -2.4.
COc1ccc(-c2nc(-c3ccccc3)c(-c3cccs3)[nH]2)cc1OC was read as PKM2 activator -12.0%, RORg inh 16.0%, Gal4-VP16 FLuc inconclusive, Six1-Eya2 inh inconclusive and CtBP-E1A blk 6.8.
For C=CCOc1c(Br)cc(CNc2nccs2)cc1OC the results were PKM2 activator -17.9%, RORg inh 12.6µM*, Gal4-VP16 FLuc 17.8µM*, Six1-Eya2 inh -5.2 and CtBP-E1A blk -13.8.
Cc1ccc(-c2cnc(NC(=O)CCC(=O)N3CCCCC3)n2C)cc1 was read as PKM2 activator -3.7%, RORg inh 3.55µM*, Gal4-VP16 FLuc 7.94µM*, Six1-Eya2 inh -1.5 and CtBP-E1A blk -1.7.
`COc1ccccc1OC(C)C(=O)Nc1nc(-c2ccc(S(=O)(=O)N3CCOCC3)cc2)cs1` (stereo not drawn) gave PKM2 activator -8.0%, RORg inh 18.2%, Gal4-VP16 FLuc -1.6%, Six1-Eya2 inh -11.3 and CtBP-E1A blk -22.1.
Screening COc1ccc(OC)c(N/C=C/C(=O)c2ccccc2)c1 returned PKM2 activator -37.6%, RORg inh 4.47µM*, Gal4-VP16 FLuc 5.01µM*, Six1-Eya2 inh -9.1 and CtBP-E1A blk -9.8.
`Cc1cccc(NC(=O)Cc2ccc(F)cc2)c1` gave PKM2 activator 2.9%, RORg inh 17.6%, Gal4-VP16 FLuc 27.4%, Six1-Eya2 inh 8.6 and CtBP-E1A blk 4.8.
C=C1C(=O)O[C@H]2[C@H]1[C@H](OC(=O)/C(C)=C\C)C[C@]1(CO1)[C@@H]1[C@H](OC(C)=O)C=C(C)[C@]21O was read as Six1-Eya2 inh 3.0 and CtBP-E1A blk -7.9.
`O=[N+]([O-])c1c(Nc2cccc(O)c2)cc(Cl)c2nonc12` gave PKM2 activator 1.2%, RORg inh -1.1%[1.91 µM], Gal4-VP16 FLuc inconclusive, Six1-Eya2 inh inconclusive and CtBP-E1A blk -20.2.
For Cc1onc(-c2c(F)cccc2Cl)c1C(=O)Nc1nccs1 the results were PKM2 activator 1.0%, RORg inh 12.6µM*, Gal4-VP16 FLuc inconclusive, Six1-Eya2 inh 4.2 and CtBP-E1A blk -12.4.
For COC(=O)Cc1ccc(NC(=S)NCCSc2ccc(Cl)cc2)cc1 the results were PKM2 activator 3.3%, RORg inh 15.8µM*, Gal4-VP16 FLuc inconclusive, Six1-Eya2 inh -13.4 and CtBP-E1A blk -1.3.
`CCn1cc(C2=NC(CC(C)C)CO2)c2ccccc21` (stereo not drawn) gave PKM2 activator -0.2%, RORg inh 3.98µM*, Gal4-VP16 FLuc inconclusive, Six1-Eya2 inh 3.2 and CtBP-E1A blk 1.8.

Screening data as filed in PubChem.
